The whole screen tested about 69,000 compounds, of which about 8,600 (12%) showed an effect of 50% or more. The list comes from a sample in which strong results are over-represented; it also holds similar structures and randomly drawn compounds.
These molecules were tested on Plasmodium berghei (assay: Screen against P. berghei liver stage (PbLuc), transformed with Luciferase, at 10uM). Details: tested at 10 uM.
Type: functional, HepG2

| SMILES | INHIBITION [%] |
| --- | --- |
| Cc1ccccc1C(=O)NC[C@@H]1CCN(C(=O)c2cscn2)C[C@H]1O | 63.8 |
| CCc1nnc(CN(C)C(=O)CN2CC(c3ccccc3)CC2=O)o1 (centres undefined) | 62.4 |
| Cc1cccc2c1cnn2CCCNC(=O)CCCC(=O)O | 60.1 |
| COCCC(=O)NCC1COc2cc(OC)ccc2C1 (centres undefined) | 72.7 |
| CC(C)c1ncncc1C(=O)NCCN1CCOCC1 | -1.33 |
| COCC(=O)N1CCCC1c1csc(Nc2cnccn2)n1 (centres undefined) | 44.1 |
| O=C1CCCN1CC1CN(C(=O)N2CCOCC2)Cc2nccn2C1 (centres undefined) | 34.4 |
| CN(CC(=O)Nc1cc(C(C)(C)C)n[nH]1)S(C)(=O)=O | 3.63 |
| Cc1ccc(C(C)N(C)Cc2nc3c(cnn3C)c(=O)[nH]2)s1 (centres undefined) | -30.38 |
| CCOCCCn1c(NC(=O)c2cc(C)no2)nc2ccccc21 | 5.7 |
| CCCC(=O)N1CC[C@@H]2[C@H](CC1)N(Cc1cccc(C)n1)CCS2(=O)=O | 57.1 |
| Cc1cc(C(=O)N2CCC3(CC2)CC(c2cccnc2)C(=O)N3C)no1 (centres undefined) | -36.5 |
| CC(C)(C)c1n[nH]c(C2CN(Cc3nnc(C4CCC4)o3)CCO2)n1 (centres undefined) | -38.2 |
| Cc1cc(C(=O)Nc2ccc(OCCN3CCN(C)CC3)cc2)[nH]n1 | -49.9 |
| CC(OCC1CC1)C(=O)Nc1nccn1Cc1ccccc1 (centres undefined) | 44.7 |
| O=C(C1CCOC1)N1CCc2ncc(CNc3ccccn3)n2CC1 (centres undefined) | 41.5 |
| O=C1O[C@@H]2CN(c3ccccn3)C[C@@H]2N1CCCc1ccc(F)cc1 | 86.7 |
| COC(=O)COn1c(SC(C)C)nc2ccccc2c1=O | 28.3 |
| CC(=O)N1CCc2c(nc(N(C)C)nc2N(C)CC2CCCO2)C1 (centres undefined) | 41.4 |
| CC(C)c1ncc2c(n1)CN(Cc1nc3c(F)cccc3[nH]1)CC2 | 36.6 |
| O=C(Cc1ccccn1)N1CCC(c2noc(-c3ccncc3)n2)CC1 | -8.12 |
| COCC1CN(C(=O)c2cccn2C)Cc2c1cnn2CC1CC1 (centres undefined) | 31.7 |
| CCn1c(=O)c2sccc2n(CC(=O)Nc2cccc(Cl)c2)c1=O | 33.3 |
| CCCC(C)C(=O)Nc1ccc(OC)nc1N1CCN(C(C)=O)CC1 (centres undefined) | 29.4 |
| COc1cccc(-c2n[nH]cc2CNC2CCC(O)CC2)c1 (centres undefined) | 19.4 |
| CC(C)C[C@H](NC(=O)NC1CCS(=O)(=O)C1)C(=O)NCc1cccnc1 (some centres undefined) | 44.9 |

| SMILES | INHIBITION [%] |
| --- | --- |
| CCS(=O)(=O)NCc1cccnc1N1CCCC(O)C1 (centres undefined) | 89.1 |
| Cc1cnc(CN2CCCC2c2cnn(C)c2)cn1 (centres undefined) | -11.4 |
| Fc1ccccc1OCCc1cc(C2CCNC2)n[nH]1 (centres undefined) | -14.1 |
| COCC1CC2(CCN(S(=O)(=O)C3CC3)CC2)CN1c1ncccn1 (centres undefined) | 19.5 |
| CN(C)C(=O)NC[C@@H]1OC[C@H]2CN(Cc3cccc(F)c3)CC[C@H]21 | 69.6 |
| COc1ccc2c(c1)OCC(CNC(=O)c1cnc(O)cn1)C2 (centres undefined) | 12.9 |
| CCS(=O)(=O)N1CCC2(CC1)CN(c1cncnc1)C(=O)CO2 | 14.1 |
| CN(C)C[C@H]1OC[C@@H]2CCN(S(=O)(=O)c3ccc(F)cc3)C[C@@H]21 | 42.7 |
| COCCNC(=O)C1(Cc2ccccc2-c2ccncc2)CCOCC1 | 40 |
| COCCCc1nc(-c2ccc(S(=O)(=O)N3CCCC3)cc2)cs1 | 61 |
| CC(=O)c1cccc(NC(=O)NCCOCC2CC2)c1 | -35.9 |
| O=C(c1ccc(Oc2cccnc2)cc1)N1CCN(CCO)CC1 | 40.6 |
| CN(C)C(=O)[C@]12CCCN(CC3CC3)C[C@H]1CN(c1ccccn1)C2 | 0.618 |
| Cc1cc(C2CCNCC2)nc(-c2ccsc2)n1 | 20.2 |
| Cn1ccnc1CN(CCO)Cc1ccc(C(F)(F)F)cc1 | 29.8 |
| O=C(c1ccc[nH]1)N1CC[C@@H](OCC2CC2)[C@@H]1Cc1cccnc1 | -68.6 |
| CCSCC(C)NCc1cn2ccccc2n1 (centres undefined) | -20 |
| O=C(C1CC=CC1)N1CC[C@@H](O)[C@H]1Cc1cccnc1 | 43 |
| Cc1nn(C)cc1C(=O)N1C[C@@H]2CC[C@H]1CN(S(=O)(=O)N(C)C)C2 | -109 |
| O=C(c1cccc(OCc2cscn2)c1)N1CCOCC1 | 45.75 |
| CCn1cc(CN2CCCC(c3[nH]ncc3S(C)(=O)=O)C2)cn1 (centres undefined) | 57.2 |
| CC(SCC(=O)N(C)CC(=O)NC1CC1)c1ccccc1F (centres undefined) | 85.7 |
| Cc1cc(C[S+]([O-])Cc2ccccc2F)on1 (centres undefined) | 10.1 |
| CC[C@@H]1N(Cc2ccncc2)CCC[C@]12CCC(=O)N2C | 18.6 |
| Cc1noc(CN(C)c2nc(-c3ccco3)nc3c2CCN(C)CC3)n1 | 28.8 |
| N#Cc1ccc(N2CCN(C(=O)c3cc(C4CC4)[nH]n3)CC2)c(F)c1 | 80.8 |

| SMILES | INHIBITION [%] |
| --- | --- |
| Cc1cc(CNC(=O)Nc2cccc(COCCOC(C)C)c2)no1 | 29.5 |
| Cc1c(C(=O)N2C[C@@H](CN(C)CCO)[C@@H](CO)C2)sc2ccccc12 | 32.1 |
| COC1CCN(C(=O)Cc2csc(-c3ccccc3)n2)CC1 | -55.9 |
| COc1c(CNC2CCc3ccccc32)c(C)nn1C (centres undefined) | -63.3 |
| COc1ccc(C2CCCN2C(=O)NCCn2ccnc2)cc1OC (centres undefined) | -20.965 |
| COC(=O)CNC(=O)c1scnc1C | 2.93 |
| COCC(=O)N1CCCC1c1cc(Nc2nnc(C)s2)nc(C)n1 (centres undefined) | 18.2 |
| Cn1c(CCC(=O)N2CCCC3(CNC(=O)O3)C2)nc2cccnc21 (centres undefined) | 22.5 |
| CN(C)Cc1csc(-c2nccn2Cc2ccc(C(=O)O)cc2)c1 | 37.4 |
| O=C1c2cccnc2OC(CN2CCOCC2)CN1Cc1cccs1 (centres undefined) | 15.4 |
| O=C(NCCNc1cc(N2CCCC2)ncn1)c1cnccn1 | 19.2 |
| CC(C(=O)NN1CCOCC1)n1nc(C(F)(F)F)c(Cl)c1C1CC1 (centres undefined) | 74.1 |
| CCn1nnnc1-c1cccc(NC(N)=O)c1 | 8.18 |
| C[C@H]1CN(C(=O)c2ccoc2)C[C@@]12CCN(CCN(C)C)C2=O | -80 |
| CC(C)c1cc(C(=O)N2CCN(Cc3ccc(C#N)cc3)CC2)n[nH]1 | 82.5 |
| c1cc(-c2nnn3c2COC(CNCC2CCOCC2)C3)ccn1 (centres undefined) | 28.2 |
| CCCn1cc(NC(=O)c2ccncc2)ccc1=O | 50.8 |
| COc1ccc(C2CCCN2S(=O)(=O)N(C)C)cc1 (centres undefined) | -45.2 |
| CN1CCN(C(=O)[C@@H]2C[C@@H]3CCN(c4cccc(F)c4)C[C@H]3O2)CC1 | 23.3 |
| Cc1nn(CCO)cc1CN1CCC(C(C)N2CCCC2)CC1 (centres undefined) | 32.5 |
| Cc1nc2c(c(C)c1CC(=O)NCc1ccccc1F)c(=O)[nH]n2C | 39.2 |
| CNc1cncc(C2CCCN2C(=O)c2ccc3c(c2)CCC3)n1 (centres undefined) | 54.5 |
| CC(C)CN1C[C@@H]2C[C@H](C(=O)N3CCCC3)[C@H](C1)O2 | 31.5 |
| Cn1ccc(C(=O)NCc2ccc(CN3CCCCC3)cc2)cc1=O | -19.9 |
| CCc1n[nH]c(=O)c(C(=O)N2CCSC(C)(C)C2)c1CC | 18.7 |
| Cc1cc(C(=O)N2CC[C@@]3(C[C@@H](NS(C)(=O)=O)CCO3)C2)no1 | 69.5 |

| SMILES | INHIBITION [%] |
| --- | --- |
| Cc1nnc2ccc(N3CCC(C(=O)Nc4nccs4)CC3)nn12 | 39.3 |
| O=C(CCn1cncn1)N1C[C@@H]2CC[C@H]1CN(Cc1ccncc1)C2 | 22.4 |
| COCCN(C)C[C@H]1C[C@H](CO)CN(C(=O)c2ccn(C)c(=O)c2)C1 | 11.7 |
| Cc1ccc(N2CCN(c3ccccc3C)CC2C)nn1 (centres undefined) | 59.9 |
| CC(=O)N1CC[C@@H]2O[C@@H](COCc3csc(C)n3)CC[C@@H]21 | 6.6 |
| Cc1[nH]ccc1C(=O)Nc1cccc(CN2CCC(O)CC2)c1 | -4.74 |
| Cc1ccc(-c2ccnc(NCC(O)c3ccc(O)cc3)n2)c(C)n1 (centres undefined) | 37.8 |
| CNC(=O)c1ccc(CN(C(=O)c2scnc2C)C2CC2)cc1 | 6.92 |
| Cc1cccc(-c2nc(CN3CCCCC3Cn3cncn3)no2)c1 (centres undefined) | 13.9 |
| COc1ccccc1OC1CN(c2ccncc2)C1 | 38.8 |
| CCn1nc(C)c2nc(C)nc(NCCc3ccc(C)cc3)c21 | 62.7 |
| O=C(Nc1ccccc1)N1C2CCC(O)(CC2)C1CO (centres undefined) | 44.9 |
| COc1ccc(CCn2cnc(C#N)n2)cc1 | -7.46 |
| C1CCN(CCOC2CCNC2)CC1 (centres undefined) | 5.42 |
| CC(C)(C)c1nc2cc(NC(=O)Cn3ccc(=O)[nH]c3=O)ccc2o1 | 20 |
| CCOCCn1nc(C)cc1C(=O)N1CCC2(CC1)[C@H](O)C[C@@H]2OCC | 9.63 |
| CCOCCN1CCN(c2ccc(CN(C)C)cn2)CC1 | 7.24 |
| CC(C)Oc1ccc(CN2CCN3CCN(C)CC3C2)cc1CO (centres undefined) | -6.97 |
| CC(=O)NCc1noc2c1CN(Cc1cnn(C)c1)CC2 | 46.7 |
| c1cc2c(cc1CSCc1noc(C3CC3)n1)OCCO2 | 74.3 |
| CC[C@@H]1N(Cc2nccs2)CCC[C@]12CCC(=O)N2C | -27 |
| CCCSc1ncc(-c2nccn2CCO)cn1 | 35.1 |
| CCOC(=O)CNc1nc(COC)nc2c1cnn2C | -4.23 |
| COCCO[C@@H]1CCN(C(=O)c2ccc[nH]2)[C@H]1Cc1cnn(C)c1 | 33.4 |
| CN(Cc1ccccc1)c1ncccc1CNC1CCCC1 | 20.4 |
| C=C(C)CN1CCC(C(=O)c2cc(F)ccc2F)CC1 | 5.03 |
